1 molecule from ChEMBL document CHEMBL2218924, “A broad activity screen in support of a chemogenomic map for kinase signalling research and drug discovery” (Biochem J, 2013) can be followed below.

Experiment [1] has as its target T1, Ephrin type-B receptor 1 (Homo sapiens) (UniProt P54762).
T1 sequence (whole entry): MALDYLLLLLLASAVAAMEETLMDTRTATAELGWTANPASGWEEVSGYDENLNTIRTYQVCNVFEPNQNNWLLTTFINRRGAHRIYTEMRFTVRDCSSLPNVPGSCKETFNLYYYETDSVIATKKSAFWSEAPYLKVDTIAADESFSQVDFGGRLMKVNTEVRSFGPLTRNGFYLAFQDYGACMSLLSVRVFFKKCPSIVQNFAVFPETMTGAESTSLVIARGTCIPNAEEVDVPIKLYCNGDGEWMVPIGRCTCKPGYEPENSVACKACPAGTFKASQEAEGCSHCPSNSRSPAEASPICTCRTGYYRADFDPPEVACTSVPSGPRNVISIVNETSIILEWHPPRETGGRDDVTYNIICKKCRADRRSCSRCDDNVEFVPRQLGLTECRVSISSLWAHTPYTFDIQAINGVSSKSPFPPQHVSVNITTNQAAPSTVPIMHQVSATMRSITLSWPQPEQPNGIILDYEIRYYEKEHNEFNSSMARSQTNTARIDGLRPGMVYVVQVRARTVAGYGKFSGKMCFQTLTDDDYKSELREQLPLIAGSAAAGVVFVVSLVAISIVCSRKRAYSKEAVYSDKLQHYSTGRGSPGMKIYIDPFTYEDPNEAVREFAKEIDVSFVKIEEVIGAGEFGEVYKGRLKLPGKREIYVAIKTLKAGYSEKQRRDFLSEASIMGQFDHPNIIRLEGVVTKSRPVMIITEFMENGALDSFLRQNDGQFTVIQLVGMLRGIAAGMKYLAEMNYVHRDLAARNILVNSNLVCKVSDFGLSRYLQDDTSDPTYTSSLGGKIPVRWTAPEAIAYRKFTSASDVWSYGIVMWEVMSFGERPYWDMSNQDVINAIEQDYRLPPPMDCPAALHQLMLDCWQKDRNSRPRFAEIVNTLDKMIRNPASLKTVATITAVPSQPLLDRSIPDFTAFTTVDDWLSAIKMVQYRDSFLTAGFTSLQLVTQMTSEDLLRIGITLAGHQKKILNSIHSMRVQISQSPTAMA
The note with it: at 10 µM.

For experiment [2], the target named is T2, Ephrin type-B receptor 2 (Homo sapiens) (UniProt P29323).
T2 sequence (whole entry): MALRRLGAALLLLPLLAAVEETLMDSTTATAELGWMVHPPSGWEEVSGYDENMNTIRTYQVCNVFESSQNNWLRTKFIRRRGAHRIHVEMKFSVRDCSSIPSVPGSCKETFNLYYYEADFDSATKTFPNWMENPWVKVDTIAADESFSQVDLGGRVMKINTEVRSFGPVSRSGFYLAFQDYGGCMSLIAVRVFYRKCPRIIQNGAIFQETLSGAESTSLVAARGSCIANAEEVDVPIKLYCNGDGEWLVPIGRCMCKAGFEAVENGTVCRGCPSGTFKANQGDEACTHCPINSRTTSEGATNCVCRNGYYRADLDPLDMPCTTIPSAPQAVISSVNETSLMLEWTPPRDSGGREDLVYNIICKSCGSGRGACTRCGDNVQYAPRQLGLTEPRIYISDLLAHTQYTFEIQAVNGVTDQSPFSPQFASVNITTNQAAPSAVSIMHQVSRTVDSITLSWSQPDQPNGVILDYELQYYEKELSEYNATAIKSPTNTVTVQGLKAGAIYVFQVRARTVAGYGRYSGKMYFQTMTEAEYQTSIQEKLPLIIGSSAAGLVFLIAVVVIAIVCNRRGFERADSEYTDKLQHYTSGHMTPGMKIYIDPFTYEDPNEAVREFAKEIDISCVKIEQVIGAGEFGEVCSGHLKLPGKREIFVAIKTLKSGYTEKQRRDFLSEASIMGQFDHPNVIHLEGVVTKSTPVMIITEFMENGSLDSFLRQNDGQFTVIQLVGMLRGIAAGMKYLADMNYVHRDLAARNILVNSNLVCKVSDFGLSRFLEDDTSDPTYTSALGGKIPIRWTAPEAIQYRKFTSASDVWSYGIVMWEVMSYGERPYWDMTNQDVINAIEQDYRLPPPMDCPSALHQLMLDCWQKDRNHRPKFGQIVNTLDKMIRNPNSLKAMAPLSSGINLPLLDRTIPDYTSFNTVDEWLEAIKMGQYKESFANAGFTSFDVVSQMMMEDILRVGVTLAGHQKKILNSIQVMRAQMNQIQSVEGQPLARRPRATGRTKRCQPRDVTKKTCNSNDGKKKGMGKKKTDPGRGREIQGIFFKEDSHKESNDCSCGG
The note with it: at 1 µM.

The target of experiment [3] is T2, Ephrin type-B receptor 2 (Homo sapiens). The note with it: at 10 µM.
The target in experiment [4] is T3, Ephrin type-B receptor 3 (Homo sapiens) (UniProt P54753).
T3 sequence (whole entry): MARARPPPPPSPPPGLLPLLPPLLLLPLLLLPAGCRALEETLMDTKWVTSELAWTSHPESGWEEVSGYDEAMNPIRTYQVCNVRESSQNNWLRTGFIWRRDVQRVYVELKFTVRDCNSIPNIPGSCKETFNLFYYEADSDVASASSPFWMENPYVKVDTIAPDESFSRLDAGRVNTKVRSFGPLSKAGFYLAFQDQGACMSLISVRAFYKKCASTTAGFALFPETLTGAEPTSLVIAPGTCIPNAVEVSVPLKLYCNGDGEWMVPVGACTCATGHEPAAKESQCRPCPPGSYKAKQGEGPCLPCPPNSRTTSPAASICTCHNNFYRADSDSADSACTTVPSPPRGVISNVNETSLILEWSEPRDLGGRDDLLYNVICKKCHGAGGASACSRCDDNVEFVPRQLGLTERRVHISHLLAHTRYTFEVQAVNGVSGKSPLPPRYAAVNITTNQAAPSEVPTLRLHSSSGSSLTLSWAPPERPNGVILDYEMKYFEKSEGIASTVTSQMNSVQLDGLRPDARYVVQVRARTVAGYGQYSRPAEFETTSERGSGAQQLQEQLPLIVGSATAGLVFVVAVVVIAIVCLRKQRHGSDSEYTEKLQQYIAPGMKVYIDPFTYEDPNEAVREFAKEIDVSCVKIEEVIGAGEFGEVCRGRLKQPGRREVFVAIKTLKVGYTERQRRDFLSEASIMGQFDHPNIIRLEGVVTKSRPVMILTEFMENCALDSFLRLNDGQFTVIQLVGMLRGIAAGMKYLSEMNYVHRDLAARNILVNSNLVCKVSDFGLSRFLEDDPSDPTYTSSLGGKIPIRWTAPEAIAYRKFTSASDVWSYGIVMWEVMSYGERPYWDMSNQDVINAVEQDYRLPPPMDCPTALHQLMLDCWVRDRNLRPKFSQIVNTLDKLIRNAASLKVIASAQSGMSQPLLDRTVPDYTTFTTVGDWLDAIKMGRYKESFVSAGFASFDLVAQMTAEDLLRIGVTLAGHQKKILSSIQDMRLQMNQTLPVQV
The note with it: at 1 µM.

Experiment [5] addresses T3, Ephrin type-B receptor 3 (Homo sapiens). The note with it: at 10 µM.
Experiment [6] has as its target T4, Ephrin type-B receptor 4 (Homo sapiens) (UniProt P54760).
T4 sequence (whole entry): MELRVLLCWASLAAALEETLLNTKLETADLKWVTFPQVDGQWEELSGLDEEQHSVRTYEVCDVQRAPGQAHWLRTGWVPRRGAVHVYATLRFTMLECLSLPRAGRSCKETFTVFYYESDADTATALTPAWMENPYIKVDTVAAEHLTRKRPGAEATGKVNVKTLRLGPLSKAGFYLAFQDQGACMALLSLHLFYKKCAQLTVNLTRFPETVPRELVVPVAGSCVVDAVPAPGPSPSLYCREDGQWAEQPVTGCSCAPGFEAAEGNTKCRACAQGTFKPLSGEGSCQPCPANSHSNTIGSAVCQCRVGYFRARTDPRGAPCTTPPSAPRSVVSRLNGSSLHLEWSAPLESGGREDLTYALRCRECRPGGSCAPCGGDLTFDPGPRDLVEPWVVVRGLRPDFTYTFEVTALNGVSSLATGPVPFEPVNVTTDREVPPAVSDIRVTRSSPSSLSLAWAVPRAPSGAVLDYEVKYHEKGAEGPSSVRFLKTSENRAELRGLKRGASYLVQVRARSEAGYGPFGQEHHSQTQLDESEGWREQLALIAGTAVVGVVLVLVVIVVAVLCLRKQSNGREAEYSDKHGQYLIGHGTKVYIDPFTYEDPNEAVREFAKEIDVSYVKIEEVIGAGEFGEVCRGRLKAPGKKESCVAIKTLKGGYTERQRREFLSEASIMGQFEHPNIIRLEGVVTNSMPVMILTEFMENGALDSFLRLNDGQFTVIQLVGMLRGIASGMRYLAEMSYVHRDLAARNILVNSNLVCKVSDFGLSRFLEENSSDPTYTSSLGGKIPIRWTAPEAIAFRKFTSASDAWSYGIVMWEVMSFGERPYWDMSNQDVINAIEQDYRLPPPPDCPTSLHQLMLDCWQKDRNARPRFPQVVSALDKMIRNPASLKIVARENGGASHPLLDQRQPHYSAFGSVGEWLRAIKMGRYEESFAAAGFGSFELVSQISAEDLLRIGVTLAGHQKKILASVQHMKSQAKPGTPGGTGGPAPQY
The note with it: at 1 µM.

The target of experiment [7] is T4, Ephrin type-B receptor 4 (Homo sapiens). The note with it: at 10 µM.
The target of experiment [8] is Receptor tyrosine-protein kinase erbB-4 (Homo sapiens) (UniProt Q15303). The following applies: at 1 µM.
Sequence of Receptor tyrosine-protein kinase erbB-4 (Homo sapiens) (Q15303 whole entry): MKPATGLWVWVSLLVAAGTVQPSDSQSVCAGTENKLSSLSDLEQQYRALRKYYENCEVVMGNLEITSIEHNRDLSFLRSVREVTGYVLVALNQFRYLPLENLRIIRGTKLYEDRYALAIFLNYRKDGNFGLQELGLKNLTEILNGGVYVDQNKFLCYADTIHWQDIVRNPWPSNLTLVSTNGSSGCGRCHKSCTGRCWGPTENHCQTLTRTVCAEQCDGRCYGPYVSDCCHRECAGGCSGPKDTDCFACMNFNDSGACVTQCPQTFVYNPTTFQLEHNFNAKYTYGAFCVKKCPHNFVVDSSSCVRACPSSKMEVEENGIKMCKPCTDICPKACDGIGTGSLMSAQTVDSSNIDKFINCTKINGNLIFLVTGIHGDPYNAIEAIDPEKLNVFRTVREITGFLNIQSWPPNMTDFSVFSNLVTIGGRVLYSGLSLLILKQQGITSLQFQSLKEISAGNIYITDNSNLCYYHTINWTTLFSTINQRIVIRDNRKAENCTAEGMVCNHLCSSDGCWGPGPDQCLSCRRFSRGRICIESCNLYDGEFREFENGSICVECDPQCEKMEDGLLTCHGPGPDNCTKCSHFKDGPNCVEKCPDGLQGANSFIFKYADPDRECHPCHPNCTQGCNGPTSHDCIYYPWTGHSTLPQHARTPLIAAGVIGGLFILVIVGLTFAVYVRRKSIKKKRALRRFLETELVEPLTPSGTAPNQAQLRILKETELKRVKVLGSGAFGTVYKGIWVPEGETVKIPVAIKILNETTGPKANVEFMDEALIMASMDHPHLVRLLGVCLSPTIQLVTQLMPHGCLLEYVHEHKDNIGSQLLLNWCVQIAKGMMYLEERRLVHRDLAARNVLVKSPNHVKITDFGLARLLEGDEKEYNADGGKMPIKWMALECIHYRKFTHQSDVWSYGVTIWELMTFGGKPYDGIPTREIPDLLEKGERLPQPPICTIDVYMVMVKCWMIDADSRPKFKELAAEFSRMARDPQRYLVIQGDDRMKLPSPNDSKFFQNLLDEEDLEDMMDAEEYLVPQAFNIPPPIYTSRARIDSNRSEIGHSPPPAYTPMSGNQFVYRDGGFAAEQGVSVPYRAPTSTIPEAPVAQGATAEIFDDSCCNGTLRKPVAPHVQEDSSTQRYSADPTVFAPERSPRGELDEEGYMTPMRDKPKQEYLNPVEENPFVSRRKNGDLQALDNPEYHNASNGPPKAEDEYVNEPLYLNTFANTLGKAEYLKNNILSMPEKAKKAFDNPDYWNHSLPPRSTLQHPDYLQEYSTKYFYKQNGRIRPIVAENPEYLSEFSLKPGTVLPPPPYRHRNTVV
For experiment [9] the target is unchanged. The note with it: at 10 µM.
The target of experiment [10] is Focal adhesion kinase 1 (Homo sapiens) (UniProt Q05397). The note with it: at 1 µM.
Sequence of Focal adhesion kinase 1 (Homo sapiens) (Q05397 2-1052 limits assumed): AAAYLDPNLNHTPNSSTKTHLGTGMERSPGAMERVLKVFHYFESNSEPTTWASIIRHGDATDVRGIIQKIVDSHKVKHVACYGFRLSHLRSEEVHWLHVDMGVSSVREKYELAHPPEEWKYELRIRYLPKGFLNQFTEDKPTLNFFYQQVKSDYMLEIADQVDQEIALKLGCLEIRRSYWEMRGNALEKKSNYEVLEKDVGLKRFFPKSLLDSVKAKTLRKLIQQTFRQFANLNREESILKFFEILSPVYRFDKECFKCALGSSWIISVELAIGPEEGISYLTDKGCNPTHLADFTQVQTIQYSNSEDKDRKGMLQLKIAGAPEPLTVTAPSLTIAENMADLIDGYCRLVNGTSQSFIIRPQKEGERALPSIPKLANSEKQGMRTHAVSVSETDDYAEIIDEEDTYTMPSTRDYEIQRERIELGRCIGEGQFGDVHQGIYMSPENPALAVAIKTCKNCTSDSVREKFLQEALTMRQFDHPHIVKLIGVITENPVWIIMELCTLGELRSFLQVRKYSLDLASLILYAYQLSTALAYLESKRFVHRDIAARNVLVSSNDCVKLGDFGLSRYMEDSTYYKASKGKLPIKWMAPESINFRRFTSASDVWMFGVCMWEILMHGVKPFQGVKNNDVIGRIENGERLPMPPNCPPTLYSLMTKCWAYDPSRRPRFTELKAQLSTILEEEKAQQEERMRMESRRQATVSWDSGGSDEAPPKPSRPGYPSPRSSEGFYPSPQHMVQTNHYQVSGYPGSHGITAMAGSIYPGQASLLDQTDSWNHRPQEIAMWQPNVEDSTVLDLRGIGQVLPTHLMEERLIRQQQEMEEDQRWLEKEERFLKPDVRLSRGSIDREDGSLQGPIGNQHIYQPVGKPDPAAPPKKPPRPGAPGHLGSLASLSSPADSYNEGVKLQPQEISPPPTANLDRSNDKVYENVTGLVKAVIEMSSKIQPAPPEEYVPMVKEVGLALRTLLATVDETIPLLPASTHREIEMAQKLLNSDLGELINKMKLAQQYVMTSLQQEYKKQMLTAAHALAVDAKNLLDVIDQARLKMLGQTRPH

Structures are written as SMILES.

As a reminder, the residual activity is the signal under treatment as a percentage of the control signal. Turning to `COC(=O)[C@@]1(O)C[C@H]2O[C@]1(C)n1c3ccccc3c3c4c(c5c6ccccc6n2c5c31)C(=O)NC4`, the residual activity in [1] was 4%; in [2], 114%; in experiment [3], 55%; in experiment [4] it was 110% (inactive); in experiment [5], 100%; in [6] it was 71%. Moreover, the residual activity came to 22% in experiment [7], 64% in [8], 19% in [9] and 39% in experiment [10].
